This note sets out measurements from PubChem BioAssay (NCI).

The panel holds about 83,000 compounds, 20% with a hit somewhere; the sample as a whole holds those more often.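 Single-concentration screen, 48 h exposure, 96-well plates. Endpoint: percent growth. Below 10 = active.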 A number with no mark means an inactive call. Calls of active or inactive are those of the source.

Among the test systems are NCI-H23 lung; NCI-H226 lung; NCI-H322M lung; HOP-62 NSCLC; NCI-H460 lung; HOP-92 NSCLC; NCI-H522 lung; A549/ATCC NSCLC; 786-0 renal; COLO 205 colon; DU-145 prostate; K-562 leukemia; MALME-3M melanoma; MDA-MB-231 breast; RXF 393 renal; SF-268 CNS; SF-295 CNS; SF-539 CNS; UACC-257 melanoma; M14 melanoma.
What all share (assay): NCI-60 one-dose screen, 48 h (100 = growth as untreated, 0 = no growth, -100 = all killed)
Common to all, as to details: 10 µM unless noted

For `C/C(=C(/c1ccc(O)cc1)c1ccc(Cl)cc1)c1ccccc1`, the growth is -62.5% (active) in the assay on NCI-H23 lung; -80.4% (active) in the assay on NCI-H226 lung; -95% (active) in the assay with NCI-H322M lung; -90.8% (active) in the assay on HOP-62 NSCLC; -91.2% (active) with NCI-H460 lung; -96% (active) with HOP-92 NSCLC. For the same compound, the growth in the assay on NCI-H522 lung is -78% (active); with A549/ATCC NSCLC, -85.8% (active); in the assay with 786-0 renal it was -89.3% (active); with COLO 205 colon, -82.8% (active); in the assay with DU-145 prostate, -75.2% (active); in the assay on K-562 leukemia, -1.81% (active). In addition, the growth was -94.6% (active) in the assay with MALME-3M melanoma; -83.3% (active) with MDA-MB-231 breast; -79.3% (active) in the assay on RXF 393 renal; -83.4% (active) in the assay on SF-268 CNS; -95.1% (active) in the assay on SF-295 CNS; -96% (active) in the assay with SF-539 CNS. The growth is -74.6% (active) in the assay with UACC-257 melanoma and -78.1% (active) in the assay with M14 melanoma.

As for `CSc1[nH]c2ncnc(N)c2c1C#N`, the growth in the assay on NCI-H23 lung is 91.4%; in the assay with NCI-H226 lung, 73.6%; in the assay with NCI-H322M lung, 82.9%; in the assay on HOP-62 NSCLC, 94.9%; in the assay on NCI-H460 lung, 99.6%; with HOP-92 NSCLC, 118%. Also, the growth was 82.6% with NCI-H522 lung; 101% in the assay with A549/ATCC NSCLC; 99.7% with 786-0 renal; 117% in the assay on COLO 205 colon; 101% in the assay with DU-145 prostate; 84.6% in the assay with K-562 leukemia. Also, the growth was 107% with MALME-3M melanoma; 98.8% in the assay on MDA-MB-231 breast; 151% in the assay on RXF 393 renal; 113% in the assay with SF-268 CNS; 105% in the assay with SF-295 CNS; 96.3% with SF-539 CNS. For the same compound, the growth with UACC-257 melanoma was 124%; with M14 melanoma, 95.1%.

As for `CCN(CC)CC#CCOC(=O)[C@]1(C)CCC[C@@]2(C)[C@H]1CC(C=O)=C1C=C(C(C)C)CC[C@@H]12`, the growth in the assay with NCI-H23 lung was 60.2%; in the assay on NCI-H226 lung, 76%; with NCI-H322M lung it was 94.5%; in the assay on HOP-62 NSCLC, 74.8%; in the assay on NCI-H460 lung, 64%; with HOP-92 NSCLC it was 44.8%. Further, the growth with NCI-H522 lung is 53.3%; in the assay with A549/ATCC NSCLC it was 62.4%; in the assay with 786-0 renal, 58.3%; in the assay with COLO 205 colon, 44.5%; in the assay with DU-145 prostate, 90.1%; in the assay with K-562 leukemia, 20.7%. Moreover, the growth with MALME-3M melanoma is 82.3%; in the assay on MDA-MB-231 breast it was 76%; with RXF 393 renal, 61.2%; in the assay with SF-268 CNS, 75.8%; in the assay on SF-295 CNS, 71.8%; with SF-539 CNS it was 49.1%. The growth is 85.4% in the assay on UACC-257 melanoma and 56.4% in the assay with M14 melanoma.

`CC1CN(C(C)C)C(=S)N(c2ccccc2)C1=O` (stereo not drawn): the growth in the assay on NCI-H23 lung is 94.6%; in the assay on NCI-H226 lung it was 106%; in the assay on NCI-H322M lung, 101%; with HOP-62 NSCLC it was 85.7%; in the assay on NCI-H460 lung it was 105%; in the assay with HOP-92 NSCLC, 107%. Besides, the growth in the assay on NCI-H522 lung is 87%; in the assay on A549/ATCC NSCLC, 101%; with 786-0 renal, 96.2%; in the assay on COLO 205 colon, 157%; in the assay on DU-145 prostate it was 103%; in the assay on K-562 leukemia it was 95.9%. Also, the growth in the assay on MALME-3M melanoma is 82%; in the assay with MDA-MB-231 breast it was 90.4%; in the assay with RXF 393 renal it was 102%; in the assay on SF-268 CNS, 98.8%; in the assay with SF-295 CNS, 108%; with SF-539 CNS, 96.4%. Also, in the assay with M14 melanoma, the growth is 93.2%.

As to `CCN(C(=O)CN1CCN(c2cc3c(cc2F)c(=O)c(C(=O)O)cn3C2CC2)CC1)c1nc(-c2ccc(OC)cc2)cs1`, the growth with NCI-H23 lung is 66%; in the assay with NCI-H226 lung, 85.8%; in the assay on NCI-H322M lung, 38.8%; in the assay with HOP-62 NSCLC it was 80.9%; in the assay on NCI-H460 lung, -2.51% (active); in the assay with HOP-92 NSCLC it was 40%. Also, the growth is 49% in the assay on NCI-H522 lung; 11.4% in the assay with A549/ATCC NSCLC; 102% in the assay with 786-0 renal; 63.7% in the assay with COLO 205 colon; 35.7% in the assay on DU-145 prostate; 32.5% in the assay with K-562 leukemia. Besides, the growth with MALME-3M melanoma was 66.1%; with MDA-MB-231 breast, 68.5%; in the assay with RXF 393 renal, 74.9%; in the assay on SF-268 CNS, 59.8%; with SF-295 CNS, 94.6%; with UACC-257 melanoma, 43.1%. The growth in the assay with M14 melanoma is 48.7%.

For the compound `CCCCCCCCCCCCNC(=O)[C@H]1CSC(c2ccc(OC)c(F)c2)N1` (stereo partly drawn), the growth in the assay with NCI-H23 lung was -78.2% (active); with NCI-H226 lung, -71.4% (active); with NCI-H322M lung, -98.4% (active); with HOP-62 NSCLC it was -81.8% (active); in the assay on NCI-H460 lung, -71.8% (active); with HOP-92 NSCLC it was -93.8% (active). The growth was -73.5% (active) in the assay with NCI-H522 lung; -88.5% (active) with A549/ATCC NSCLC; -96.6% (active) in the assay on 786-0 renal; -81.5% (active) in the assay with COLO 205 colon; -87.6% (active) in the assay with DU-145 prostate; -52.7% (active) in the assay on K-562 leukemia. Further, the growth in the assay with MALME-3M melanoma was -92.3% (active); in the assay with MDA-MB-231 breast, -88.3% (active); in the assay with RXF 393 renal, -96.1% (active); in the assay on SF-268 CNS, -69.2% (active); in the assay on SF-295 CNS it was -88.4% (active); with SF-539 CNS it was -94.3% (active). For the same compound, the results for the growth in the assay with UACC-257 melanoma and with M14 melanoma were -94.1% (active) and -89.6% (active), respectively.

As for `O=[N+]([O-])c1cccc(-c2nc3sccn3c2-c2ccnc(NCCCNS(=O)(=O)c3ccc(Br)cc3)n2)c1`, the growth in the assay with NCI-H23 lung was 41.4%; with NCI-H226 lung, 41%; in the assay on NCI-H322M lung it was 76.1%; in the assay on HOP-62 NSCLC, 74.7%; in the assay with NCI-H460 lung it was 66.7%; with HOP-92 NSCLC, 78%. Further, the growth with NCI-H522 lung is 37.4%; in the assay with A549/ATCC NSCLC, 53.8%; in the assay on 786-0 renal it was 75.5%; in the assay with COLO 205 colon, 41.3%; in the assay on DU-145 prostate, 58.9%; with K-562 leukemia, 31.7%. Further, the growth with MALME-3M melanoma was 59.9%; in the assay with MDA-MB-231 breast, 67.3%; with RXF 393 renal, 81.3%; in the assay with SF-268 CNS, 56.6%; in the assay on SF-295 CNS, 48.2%; in the assay with SF-539 CNS, 90.3%. The results for the growth in the assay on UACC-257 melanoma and in the assay on M14 melanoma were 61.1% and 45.8%, respectively.

On to `COc1ccc(C2c3ccc4ccccc4c3Oc3ncnc(N)c32)cc1` (stereo not drawn), for which the growth in the assay with NCI-H23 lung was 83%; in the assay with NCI-H226 lung, 63.9%; in the assay with NCI-H322M lung, 88%; in the assay with HOP-62 NSCLC, 45.1%; in the assay with NCI-H460 lung it was 92.4%; with HOP-92 NSCLC, 70.4%. Moreover, the growth with NCI-H522 lung is 46.2%; with A549/ATCC NSCLC, 97.3%; in the assay on 786-0 renal, 97.1%; with COLO 205 colon, 94.5%; with DU-145 prostate, 102%; in the assay with K-562 leukemia, 41.2%. Besides, the growth in the assay on MALME-3M melanoma is 93.1%; with MDA-MB-231 breast it was 64.8%; with RXF 393 renal, 85.5%; in the assay with SF-268 CNS it was 86.2%; in the assay with SF-295 CNS, 87%; in the assay with SF-539 CNS, 88.2%. For the same compound, the values for the growth in the assay with UACC-257 melanoma and in the assay on M14 melanoma were 98.5% and 83%, respectively.
